PriA SSB inh – inhibitors of Klebsiella pneumoniae PriA binding to SSB C-terminal tail. AlphaScreen SSBct-PriA binding, biotinylated peptide. 430,000 compounds, 0.6% hits. inhibition, % at 33 µM; in the data active = inhibition mostly above about 37%, no sharp cut-off; inactive = mostly below about 20%;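 also: plate controls were negative control peptide for no effect and reference peptide for full effect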
PfHsp40 rescue – rescue of PfHsp40-mediated yeast toxicity. S. cerevisiae expressing PfHsp40, growth rescue, ATP luminescence. growth rescue, % at 12.5 µM. 340,000 compounds, 0.68% hits. AID 504582; in the data active = growth rescue above about 28%, passing the limit was not always enough; inconclusive = no clear call, values can overlap the other calls;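 also: yeast W303a lacking pdr1 and pdr3 grown in galactose medium; growth measured after three days at 30 °C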
RN4220 kill – kills Staphylococcus aureus RN4220. S. aureus RN4220 growth, OD600, 16 h. inhibition, % (concentration not given with the values). 330,000 compounds, 0.33% hits. AID 1259311; in the data active = inhibition above about 85%;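 also: plate controls were untreated cells for no effect and reference antibiotic for full effect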
VHR inh abs – blocks human VHR1 dual specificity phosphatase. 290,000 compounds, 0.52% hits. inhibition, % at 13.3 µM. AID 1654. recombinant VHR phosphatase, pNPP absorbance. P51452; in the data active = inhibition above about 50%
Target sequence (P51452 whole entry, looked up): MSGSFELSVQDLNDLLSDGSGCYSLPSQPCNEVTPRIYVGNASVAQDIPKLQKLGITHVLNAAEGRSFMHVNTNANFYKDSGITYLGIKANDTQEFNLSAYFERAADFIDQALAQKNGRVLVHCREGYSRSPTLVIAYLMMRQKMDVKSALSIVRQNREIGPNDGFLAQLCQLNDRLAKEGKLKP
Sa ugtP lethal – growth inhibition of S. aureus ugtP deletion strain; S. aureus RN4220 ugtP deletion, OD600 growth, 16 h; growth inhibition, % (test concentration not listed); 330,000 compounds, 0.54% hits; in the data active = growth inhibition above about 68%;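 also: plate controls were untreated wells for no effect and antibiotic for full effect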
Mtb hypoxia inh – reduces hypoxia-regulated biosensor signal in M. tuberculosis | M. tuberculosis hypoxia-regulated fluorescent reporter, fluorescence | fluorescence inhibition, % (no concentration beside the values) | 300,000 compounds, 0.1% hits | AID 1159583; in the data active = fluorescence inhibition mostly above about 23%, no sharp cut-off; inactive = mostly below about 17%
Starred values were filed as active, the others as inactive; ? = inconclusive; nt = no result given; ! = a repeat was not active. Shown are actives, neighbours in structure and some others; about 1.8% of the full set was active somewhere.

SMILES	PriA SSB inh	PfHsp40 rescue	RN4220 kill	VHR inh abs	Sa ugtP lethal	Mtb hypoxia inh
S=c1[nH]nc(COc2ccccc2)n1Cc1ccccc1	-9	0	4	1	-7	3
O=[N+]([O-])c1ncccc1OCc1ccc(-c2ccccc2)cc1	-2	1	-1	-23	89*	-13
C/C(=N\Nc1ccc([N+](=O)[O-])cc1)c1ccc(O)cc1	nt	180*	nt	18	nt	nt
CC(C)(C)OC(=O)NN=Cc1ccc([N+](=O)[O-])s1	8	nt	4	nt	15	4
CC(=O)c1cccc(NS(=O)(=O)c2ccc(N/C=C\C(=O)c3ccc(C)cc3)cc2)c1	1	1	3	27	-7	nt
CCOc1ccc(-c2noc(-c3sccc3S(=O)(=O)N(C)c3ccc(C)c(F)c3)n2)cc1	-25	nt	nt	nt	nt	nt
COc1cccc(N2CCN(S(=O)(=O)C3CC3)CC2)c1	1	nt	nt	nt	nt	nt
O=C(CSc1ccc(-c2ccccn2)nn1)N1CCc2ccccc21	-24	224*	4	2	-2	8
CN1CCOc2ccc(NC(=O)C3CCCO3)cc2C1=O (configuration not stated)	-20	nt	nt	nt	nt	nt
O=C(O)c1cc(N2N=C(C(F)(F)F)/C(=C/C=C/c3ccco3)C2=O)ccc1Cl	-2	112*	16	48	-2	4
O=C(Nc1nc(-c2cc(Cl)sc2Cl)cs1)c1ccc(Br)s1	44*!	0	9	13	2	1
CCN1CCN(C(=O)c2cc3c(OC)c(OC)c(OC)cc3[nH]2)CC1	64*	0	2	34	1	7
Cc1nn(C)c(C(=O)NN=Cc2cc3c(cc2Br)OCO3)c1Br	-16	nt	0	nt	-3	-3
O=C(NC(NC(=S)Nc1cccc(C(=O)O)c1)C(Cl)(Cl)Cl)OCc1ccccc1 (configuration not stated)	5	-1	3	-3	9	4
COc1cccc(CSc2nnc(-c3ccncc3)n2N)c1	-6	45*	7	24	7	6
CCN1CCN(C(c2ccc(OC)cc2)c2nnnn2Cc2ccc3c(c2)OCO3)CC1 (configuration not stated)	-3	-2	3	7	8	8
C(=NN(c1ccccc1)c1ccccc1)c1ccc2c(c1)OCO2	-15	nt	-2	nt	95*	4
Cc1[nH]n(-c2ccccc2)c(=O)c1C(=O)c1ccccc1	5	1	20	0	-1	13
COc1ccc(N=C2S/C(=C\c3ccc(OCC(=O)O)cc3)C(=O)N2CCc2c[nH]c3ccccc23)cc1	51*	1	24	nt	21	-4
O=C(NCc1ccc(Cl)cc1)C(=O)NCC1(c2cccs2)CCCC1	-4	nt	nt	nt	nt	nt
Cc1cc(NC(=O)CC(C)C)c(=O)n(Cc2c(F)cccc2Cl)c1	-8	0	2	54*	6	-4
Cc1cc(C)c(S(=O)(=O)NC2CC3CCC2C3)c(C)c1 (configuration not stated)	-25	64*	-2	4	8	-5
NC(=O)NC(=O)CC1S/C(=N/N=C2\CSC(=O)N2)NC1=O (configuration not stated)	nt	-1	nt	13	nt	nt
O=C(Nc1nnc(-c2ccc(Br)cc2)o1)c1cc(Cl)sc1Cl	7	nt	nt	nt	nt	nt
COc1ccc(NC(=O)CSc2nccn2Cc2ccccc2)cc1	46*	-1	0	-10	1	-4
N#Cc1c(NC(=O)c2ccccc2Cl)n(Cc2ccccc2)c2nc3ccccc3nc12	53*	0	nt	30	nt	nt
COc1cc(C2C(C(=O)c3ccc(C)o3)=C(O)C(=O)N2Cc2ccccc2)ccc1O (configuration not stated)	0	-1	4	nt	8	6
C[C@H]1c2cccc(O)c2C(O)=C2C(=O)C3(O)C(O)=C(C(N)=O)C(=O)[C@@H](N(C)C)[C@@H]3[C@@H](O)[C@@H]21 (some centres not stated)	-1	0	nt	nt	nt	nt
NC(=S)NN=C/C=C/c1ccccc1	1	nt	-3	nt	-8	nt
COc1ccc(-c2nc(Nc3ccc(C)c(C)c3)c3ccccc3n2)cc1OC	-24	nt	nt	nt	nt	nt

Assay outcomes from PubChem BioAssay.
